This is one part of a sample in which hits are shown more often than they occur.
Pf Dd2 growth: Plasmodium falciparum Dd2 growth inhibition; P. falciparum Dd2 growth, SYBR Green, 72 h; Potency, µM (highest dose often 28.9 µM), for inactives: top-dose activity, negative = inhibition, actives largely listed as inhibitors; 4.3% of 120,000 active; active = well fitted inhibition curve with a large enough effect;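 note: plate controls were DMSO vehicle for no effect and reference drug for full effect; nearly all actives have a fitted effect of over 65% in size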
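Readout: SYBR Green fluorescence, 485 nm excitation, 535 nm emission, after ~16 h lysis at 37C. Before that, Dd2-infected red cells (2.5% hematocrit) grew 72 h with compound, 29 uM top final concentration.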
The depositor's hits bear a star; [ ] = remark or other dose. Potency is the fitted concentration of half-maximal effect.

COc1ccc(S(=O)(=O)c2cn(Cc3ccccc3)c3cc(N4CCCC4)c(F)cc3c2=O)cc1 was read as Pf Dd2 growth 12.6µM*.
For O=C(Nc1cccc(Cl)c1F)N1CCC(Oc2ncccc2C(=O)N2CCOCC2)C1 (configuration not stated) the results were Pf Dd2 growth 12.3%.
`Cc1noc(C)c1-c1cc(-c2cccc(O)c2)cn2cncc12` gave Pf Dd2 growth 11.2µM*.
COc1ccc(CC(=O)N2C[C@@H](CO)[C@H](c3ccncc3)C2)cc1OC was read as Pf Dd2 growth 34.7%.
For CCOC(=O)c1c(C)oc2ncnc(Nc3ccc(OCC)cc3)c12 the results were Pf Dd2 growth -1.3%.
Screening CNC(=O)N1CCC(C2CCN(C(=O)Cc3cccs3)C2)CC1 (configuration not stated) returned Pf Dd2 growth 30.8%.
For COc1ccccc1C(=O)N1CCn2c(nnc2-c2cccnc2)C1 the results were Pf Dd2 growth 26.5%.
`O=C(c1ccccc1)N1C[C@@H]2C[C@H](C1)c1ccc(NS(=O)(=O)c3cccs3)c(=O)n1C2` gave Pf Dd2 growth 8.9%.
For CCn1ccc(C(=O)N2CCCCCCNC(=O)[C@@H]3CCCC[C@@H]32)n1 the results were Pf Dd2 growth -11.7%.
For O=C1CC(c2ccccc2)N(Cc2ccncc2)CCCN(C(=O)CN2CCCC2=O)CCN1 (configuration not stated) the results were Pf Dd2 growth inactive.
`Cc1ccc(S(=O)(=O)NC[C@H]2OC[C@@H](NCC(C)(C)C)[C@@H]2O)cc1` gave Pf Dd2 growth -4.4%[44.1 µM].
For CCOc1ccc(CN2C(=O)c3ccccc3Sc3ccc(C(=O)NC4CCC(C)CC4)cc32)cc1 (configuration not stated) the results were Pf Dd2 growth 11.2µM*.
Screening O=C(Nc1ccc2oc(-c3cccc(F)c3)nc2c1)c1ccc2ccccc2c1 returned Pf Dd2 growth 1µM*.
For COCCNc1ncccc1-c1noc([C@@H]2CCCN2C2CCOCC2)n1 the results were Pf Dd2 growth inactive.
`C[C@H]1CN(S(=O)(=O)c2ccccc2)C[C@@H]1c1nc(-c2ccncc2)no1` gave Pf Dd2 growth 21.0%.
Cc1ncoc1C(=O)NCc1cc(Cl)cc2c(C)c(-c3ccccc3)[nH]c12 was read as Pf Dd2 growth -12.8%.
Screening CCn1c(=N)n(CCOc2ccc(Br)cc2)c2ccccc21 returned Pf Dd2 growth 5.01µM*.
C[C@H]1[C@@H]2[C@@H](O)C([C@H](C)C(=O)NCc3cccs3)CC[C@@]2(C)CC[C@@H]1NC(=O)COc1ccccc1 (some centres not stated) was read as Pf Dd2 growth inactive.
For CCC(=O)C1=C(c2ccc(OC)c(OC)c2)N(C(=O)CC)n2c(CC)nnc2S1 the results were Pf Dd2 growth 1.41µM*.
`O=C1[C@@H]2C[C@@H](CN2C2COC2)Oc2ccccc2N1Cc1ccc(OC(F)(F)F)cc1` gave Pf Dd2 growth inactive.
For COc1ccccc1N1CCN(S(=O)(=O)c2ccc(-c3coc(C)n3)cc2)CC1 the results were Pf Dd2 growth 41.1%.
For CCn1cc(C(=O)NCc2ccccc2Cl)c(=O)c2cc(S(=O)(=O)N3CCOCC3)ccc21 the results were Pf Dd2 growth -11.8%.
O=C(c1ccc(Oc2ccc(CN3CCCC3)cc2F)nc1)N1CCCCC1 was read as Pf Dd2 growth 7.08µM*.
For Cn1cnc(C(=O)N2CCCC(c3nc(-c4cccnc4)no3)CCNC(=O)CC2)c1 (configuration not stated) the results were Pf Dd2 growth 13.6%.
`CCNC(=O)[C@@H]1C[C@H](n2cc(C(C)(C)NC(=O)c3ccccc3C)nn2)CN1` gave Pf Dd2 growth -9.0%.
Screening COc1ccc(Nc2cc3c(cn2)NCCN(Cc2ccccc2)C3)cn1 returned Pf Dd2 growth inactive.
`COC(=O)[C@H](Cc1ccc(OC)cc1)NC(=O)[C@H]1CN(C(=O)Nc2ccccc2)CCN1C(=O)C1CCCCC1` gave Pf Dd2 growth inactive.
`COC[C@@H]1CCCN1Cc1cn(Cc2ccccc2)nc1-c1cc2ccccc2o1` gave Pf Dd2 growth inactive.
CC(=O)Nc1ccc(CN2CCC[C@H]2c2nc(-c3ccc(N4CCC(C(N)=O)CC4)nc3)no2)cc1 was read as Pf Dd2 growth inactive.
CCc1nc2c(c(-c3ccc(Cl)cc3)n1)CN(C(=O)C1CCCC1)CC2 was read as Pf Dd2 growth inactive.
CN1[C@@H](CCC(=O)NCc2cccs2)CNC(=O)[C@@H]2[C@H]1CCN2Cc1ccc(O)cc1 was read as Pf Dd2 growth -2.9%[44.1 µM].
Screening O=C(Nc1cccc(F)c1)N1CC(Oc2ccc(-c3nc(-c4ccccc4)no3)cc2)C1 returned Pf Dd2 growth inactive[5.79 µM].
`O=C(NC1CCCCC1)O[C@@H]1CO[C@H]2[C@@H]1OC[C@@H]2NC(=S)Nc1cccc2ccccc12` gave Pf Dd2 growth inactive.
O=C(NCCCc1ccccc1F)[C@@]12CNC[C@@H]1CN(Cc1ccccc1)C2 was read as Pf Dd2 growth 7.94µM*.
`Cc1ncccc1C(=O)N1CCC(N2C(=O)CCC2C(=O)NCc2ccccc2)CC1` (configuration not stated) gave Pf Dd2 growth 39.6%.
Screening CN(C)CCNC(=O)c1nc(-c2ccccc2)cc2[nH]ccc12 returned Pf Dd2 growth inactive.
CNCCN1C(=O)CC[C@H]2CN(c3nccc(C(F)(F)F)n3)CC[C@H]21 was read as Pf Dd2 growth -22.5%.

Compound activity (PubChem)
